# According to ChEMBL document CHEMBL1201862, “PubChem BioAssay data set” (2004):
# Out of some 58,000 sequences screened, about 4,600 (7.9%) were called active. No stated cut-off is given here; in the data, active = GI50 up to about 1.1 µM and inactive = higher. The full list was thinned out, with actives kept by preference. Results with a measured potency or affinity are listed apart.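 Grown in 96-well plates, cells were treated for 48 hours with each compound at five concentrations. Insufficient inhibition: endpoint recorded as highest concentration tested. GI50 marks 50% less growth.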
# Test system: SW-620
# Experiment: NCI tumour cell line growth inhibition, 48 h
row,Substance,GI50
1,"cis-Bis[[(trimethylsilyl)methyl]amino]tetrachloroplatinum(IV), CHEMBL2146191",2400 nM
2,"[Bis(aminomethyl)pentamethylenesilane]tetrachloropaltinum(IV), CHEMBL2146204",1060 nM
3,"[Bis(aminomethyl)pentamethylenesilane]dichloropaltinum(II), CHEMBL2146202",6700 nM
4,"[Bis(aminomethyl)dimethylsilane]tetrachloroplatinum(IV), CHEMBL2146190",1890 nM
5,"[Bis(aminomethyl)ethylmethylsilane]tetrachloroplatinum(IV), CHEMBL2146192",1020 nM
6,"[Bis(aminomethyl)dimethylsilane]dichloroplatinum (II), CHEMBL2146201",4860 nM
7,"[Bis(aminomethyl)diethylsilane]tetrachloroplatinum(IV), CHEMBL2146203",483 nM
8,"[Bis(aminomethyl)tetramethylenesilane]tetrachloropaltinum(IV), CHEMBL2146189",1490 nM
9,"CISPLATIN, CHEMBL11359",3870 nM
10,"mu-(1,7-nanodiamine-N,N')bis-(cis-aminedichloroplatimum (II)), CHEMBL2146215",32100 nM
11,"[Bis(aminomethyl)tetramethylenesilane]dichloropaltinum(II), CHEMBL2146205",5160 nM
